Assay results as given in the supplement of paper PMC10849652.
The full data set covers some 7,900 targets. This sample favours those with a hit. About 0.6% of all pairs of compound and target were hits.

Columns and labels:
Test in all cases: log2 fold change, soluble protein after heating vs DMSO (PISA); higher = thermal stabilisation; K562 cells, 10 uM, 30 min; active = over 0.2 and 3.5 SD of the protein, either way, in both replicates (recomputed)
[1] = compound: CC[C@@H]1C(=O)N(C)c2cnc(Nc3ccc(C(=O)NC4CCN(C)CC4)cc3OC)nc2N1C1CCCC1
Procedure, shortened: (§1)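 Aliquots of K562 cells (2×10^6 cells/mL) treated with 10 μM compound for 30 min were heated for 3 min over 48°C-58°C. After pooling and extraction in PBS with 0.5% NP-40 at 4°C, soluble protein from a 21,000xg, 90 min spin was quantified by TMTpro 16plex LC-MS/MS with channel sums equalised. Thermal stability is expressed against control samples, from duplicates, as a log2 fold change.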

[2] = compound: CC[C@@H]1C(=O)N(C)c2cnc(Nc3ccc(C(=O)N[C@H]4CC[C@H](N5CCN(CC6CC6)CC5)CC4)cc3OC)nc2N1C(C)C [volasertib]
Procedure, shortened: as §1

[3] = compound: CC[C@H](C)N1C=C(C2=C(C=C(C=C21)C3=CN=C(C=C3)N4CCNCC4)C(=O)NCC5=C(C=C(NC5=O)C)C)C
Procedure, shortened: as §1

[4] = compound: CC[C@H](C)[C@@H](C(=O)N[C@@H]([C@@H](C)O)C(=O)N[C@@H](CC(C)C)C(=O)[C@]1(CO1)C)NC(=O)[C@H]([C@@H](C)CC)N(C)C(=O)C [epoxomicin]
Procedure, shortened: as §1

[5] = compound: CCn1c(C(=O)N(C2CC2)C2CC2)cc2c3c(ncn3C)c(Nc3cc(C)n(C)n3)nc21
Procedure, shortened: as §1

[6] = compound: CCn1cc(-c2ccnc3[nH]c(-c4cccc(CN(C)C)c4)cc23)c(-c2ccc(NC(=O)N(C)C)cc2)n1
Procedure, shortened: as §1

[7] = compound: CN(C)CC(=O)Nc1ccc2[nH]c(=O)c3ccccc3c2c1
Procedure, shortened: as §1

[8] = compound: CN(CCOC1=CC=C(C=C1)C[C@H]2C(=O)NC(=O)S2)C3=CC=CC=N3 (racemic) [rosiglitazone]
Procedure, shortened: as §1

[9] = compound: CN1C2=C(C3=C1C(=O)N(N=C3)CC4=CC(=CC=C4)N)SC(=C2)S(=O)C
Procedure, shortened: as §1

[10] = compound: CN1CCC(CNc2ccc3ncc(-c4cccc(OC(F)(F)F)c4)n3n2)CC1
Procedure, shortened: as §1

[11] = compound: CN1CCN(CCOc2cc(OC3CCOCC3)c3c(Nc4c(Cl)ccc5c4OCO5)ncnc3c2)CC1 [saracatinib]
Procedure, shortened: as §1

[12] = compound: CN1CCN(c2nc(C3=C(c4c[nH]c5ccccc45)C(=O)NC3=O)c3ccccc3n2)CC1 [sotrastaurin]
Procedure, shortened: as §1

[13] = compound: CN1CC[C@H](c2c(O)cc(O)c3c(=O)cc(-c4ccccc4Cl)oc23)[C@H](O)C1 [alvocidib]
Procedure, shortened: as §1

[14] = compound: CN1CCc2c(c3ccccc3n2Cc2ccc(C(=O)NO)cc2)C1 [Tubastatin A]
Procedure, shortened: as §1

[15] = compound: CNC(=O)C1=CC=CC=C1NC2=NC(=NC=C2Cl)NC3=C(C=C(C=C3)N4CCOCC4)OC
Procedure, shortened: as §1

[16] = compound: CNC(=O)c1ccc(Nc2ncc(C(F)(F)F)c(NCc3nccnc3N(C)S(C)(=O)=O)n2)cc1 [defactinib]
Procedure, shortened: as §1

[17] = compound: CNCc1ccc(-c2[nH]c3cc(F)cc4c3c2CCNC4=O)cc1 [rucaparib]
Procedure, shortened: as §1

[18] = compound: CNc1nc(-c2ccc3c(N)n[nH]c3c2)cc(N2C[C@@H](C(=O)NC3CCCCC3)CC[C@H]2C)n1
Procedure, shortened: as §1

[19] = compound: COC(=O)N[C@@H](C)CNc1nccc(-c2cn(C(C)C)nc2-c2cc(Cl)cc(NS(C)(=O)=O)c2F)n1 [encorafenib]
Procedure, shortened: as §1

[20] = compound: COC(=O)[C@H](CCSC)NC(=O)C1=C(C=C(C=C1)NC[C@H](CS)N)C2=CC=CC=C2
Procedure, shortened: as §1

Measured: log2 fold change

FMC1 (UniProt Q96HJ9)
UniProt Q96HJ9, sequence (Q96HJ9 whole entry, looked up): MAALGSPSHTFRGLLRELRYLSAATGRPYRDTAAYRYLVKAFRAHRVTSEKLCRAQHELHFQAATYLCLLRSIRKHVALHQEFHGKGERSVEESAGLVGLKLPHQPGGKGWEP
inactive: [1] 0.04 | [2] 0.102 | [3] -0.039 | [4] 0.059 | [5] -0.102 | [6] 0.046 | [7] -0.057 | [8] 0.044 | [9] -0.01 | [10] -0.02 | [11] 0.139 | [12] 0.09 | [13] 0.026 | [14] 0.034 | [15] 0.113 | [16] -0.056 | [17] -0.023 | [18] -0.071 | [19] -0.105 | [20] 0.051

FUCA1 (UniProt P04066)
inactive: [3] -0.061 | [4] -0.03 | [5] 0.007 | [6] -0.006 | [7] -0.025 | [8] -0.008 | [9] -0.017 | [10] -0.141 | [11] 0.038 | [12] -0.048 | [13] 0.059 | [14] -0.035 | [15] -0.015 | [16] -0.032 | [17] -0.186 | [18] 0.023 | [19] 0 | [20] 0.014
active: [1] -1.33 | [2] -1.73

HBA1 (UniProt P69905)
inactive: [1] 0.049 | [2] -0.059 | [3] -0.038 | [4] 0.316 | [5] 0.078 | [6] -0.076 | [7] 0.012 | [8] 0.022 | [9] -0.044 | [10] 0.153 | [11] -0.017 | [12] 0.036 | [13] -0.02 | [14] 0.035 | [15] -0.01 | [16] -0.014 | [17] -0.036 | [18] 0.011 | [19] -0.043 | [20] -0.034

HIST2H3A (UniProt Q71DI3)
inactive: [1] -0.206 | [2] 0.111 | [3] -0.023 | [4] -0.003 | [5] -0.185 | [6] 0.315 | [7] -0.124 | [8] 0.011 | [9] 0.56 | [10] 0.09 | [11] -0.196 | [12] 0.063 | [13] 0.165 | [14] 0.17 | [15] -0.166 | [16] 0.339 | [17] 0.306 | [18] 0.185 | [19] -0.063 | [20] 0.093

GOLPH3 (UniProt Q9H4A6)
UniProt Q9H4A6, sequence (Q9H4A6 whole entry, looked up): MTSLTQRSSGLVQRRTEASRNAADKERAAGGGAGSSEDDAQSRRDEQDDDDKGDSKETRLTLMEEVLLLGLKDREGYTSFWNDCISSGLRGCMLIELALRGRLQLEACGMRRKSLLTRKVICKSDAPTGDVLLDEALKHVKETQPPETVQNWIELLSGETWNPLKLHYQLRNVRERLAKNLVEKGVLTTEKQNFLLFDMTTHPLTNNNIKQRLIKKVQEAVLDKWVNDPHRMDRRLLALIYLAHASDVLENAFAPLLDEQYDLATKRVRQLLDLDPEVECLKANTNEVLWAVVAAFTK
active: [10] 0.236
inactive: [1] 0.029 | [2] 0.008 | [3] 0.086 | [4] 0.084 | [5] -0.016 | [6] -0.059 | [7] -0.001 | [8] 0.037 | [9] -0.075 | [11] -0.016 | [12] -0.046 | [13] -0.081 | [14] 0.028 | [15] 0.022 | [16] -0.064 | [17] -0.064 | [18] 0.013 | [19] 0.047 | [20] -0.044

FUBP3 (UniProt Q96I24)
UniProt Q96I24, sequence (Q96I24 whole entry, looked up): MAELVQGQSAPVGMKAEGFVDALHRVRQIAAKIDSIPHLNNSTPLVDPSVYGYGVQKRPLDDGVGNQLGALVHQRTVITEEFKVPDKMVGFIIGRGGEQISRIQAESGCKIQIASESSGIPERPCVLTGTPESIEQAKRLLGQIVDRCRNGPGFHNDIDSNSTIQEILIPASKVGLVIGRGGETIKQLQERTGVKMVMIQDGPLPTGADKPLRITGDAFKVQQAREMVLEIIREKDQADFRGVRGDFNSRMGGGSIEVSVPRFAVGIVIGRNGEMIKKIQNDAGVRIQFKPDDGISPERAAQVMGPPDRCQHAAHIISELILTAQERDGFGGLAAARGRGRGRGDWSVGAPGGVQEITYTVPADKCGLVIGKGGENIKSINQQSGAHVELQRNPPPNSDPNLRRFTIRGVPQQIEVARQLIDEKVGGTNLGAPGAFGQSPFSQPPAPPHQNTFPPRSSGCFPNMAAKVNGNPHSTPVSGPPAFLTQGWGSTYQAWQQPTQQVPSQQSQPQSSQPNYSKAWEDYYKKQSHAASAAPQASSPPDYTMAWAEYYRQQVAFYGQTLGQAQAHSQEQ
inactive: [1] 0.061 | [3] 0.045 | [4] 0.021 | [5] 0.025 | [6] 0.064 | [7] -0.028 | [8] 0.016 | [9] 0.02 | [10] 0.059 | [11] 0.012 | [12] 0.05 | [13] 0.129 | [14] -0.092 | [15] -0.039 | [16] 0.184 | [17] 0.167 | [18] -0.049 | [19] -0.003 | [20] -0.032
active: [2] -0.251

GABARAPL1 isoform 2 (UniProt Q9H0R8)
UniProt Q9H0R8, sequence (Q9H0R8 whole entry, looked up): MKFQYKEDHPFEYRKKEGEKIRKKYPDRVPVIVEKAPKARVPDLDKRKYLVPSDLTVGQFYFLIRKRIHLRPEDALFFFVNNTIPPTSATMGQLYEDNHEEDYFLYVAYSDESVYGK
inactive: [2] -0.186 | [3] 0.035 | [4] -0.029 | [5] -0.037 | [6] 0.007 | [7] 0.034 | [8] 0.03 | [9] -0.135 | [10] -0.187 | [11] -0.057 | [12] 0 | [13] -0.019 | [14] 0.08 | [15] 0.023 | [16] -0.011 | [17] -0.079 | [18] -0.006 | [19] -0.004 | [20] -0.058
active: [1] -0.303

GATA1 (UniProt P15976)
UniProt P15976, sequence (P15976 whole entry, looked up): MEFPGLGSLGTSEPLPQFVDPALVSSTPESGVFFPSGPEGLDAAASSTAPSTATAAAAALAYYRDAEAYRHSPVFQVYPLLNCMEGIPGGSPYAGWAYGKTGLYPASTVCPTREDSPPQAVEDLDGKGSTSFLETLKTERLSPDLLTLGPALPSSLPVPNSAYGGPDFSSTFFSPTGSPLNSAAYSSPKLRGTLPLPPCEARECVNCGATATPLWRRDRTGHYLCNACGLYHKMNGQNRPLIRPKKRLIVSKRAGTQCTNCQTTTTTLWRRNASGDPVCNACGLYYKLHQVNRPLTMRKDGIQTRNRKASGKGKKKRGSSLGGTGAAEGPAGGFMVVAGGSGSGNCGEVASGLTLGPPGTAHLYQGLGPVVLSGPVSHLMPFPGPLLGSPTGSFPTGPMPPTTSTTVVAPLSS
inactive: [1] 0.134 | [2] 0.076 | [3] -0.036 | [4] 0.152 | [5] -0.026 | [6] 0.04 | [7] -0.084 | [8] -0.021 | [9] 0.046 | [10] 0.119 | [11] 0.097 | [12] -0.042 | [13] 0.128 | [14] -0.049 | [15] 0.104 | [16] 0.088 | [17] 0.086 | [18] -0.014 | [19] 0.054 | [20] 0

IFT80 isoform 3 (UniProt Q9P2H3)
UniProt Q9P2H3, sequence (Q9P2H3 whole entry, looked up): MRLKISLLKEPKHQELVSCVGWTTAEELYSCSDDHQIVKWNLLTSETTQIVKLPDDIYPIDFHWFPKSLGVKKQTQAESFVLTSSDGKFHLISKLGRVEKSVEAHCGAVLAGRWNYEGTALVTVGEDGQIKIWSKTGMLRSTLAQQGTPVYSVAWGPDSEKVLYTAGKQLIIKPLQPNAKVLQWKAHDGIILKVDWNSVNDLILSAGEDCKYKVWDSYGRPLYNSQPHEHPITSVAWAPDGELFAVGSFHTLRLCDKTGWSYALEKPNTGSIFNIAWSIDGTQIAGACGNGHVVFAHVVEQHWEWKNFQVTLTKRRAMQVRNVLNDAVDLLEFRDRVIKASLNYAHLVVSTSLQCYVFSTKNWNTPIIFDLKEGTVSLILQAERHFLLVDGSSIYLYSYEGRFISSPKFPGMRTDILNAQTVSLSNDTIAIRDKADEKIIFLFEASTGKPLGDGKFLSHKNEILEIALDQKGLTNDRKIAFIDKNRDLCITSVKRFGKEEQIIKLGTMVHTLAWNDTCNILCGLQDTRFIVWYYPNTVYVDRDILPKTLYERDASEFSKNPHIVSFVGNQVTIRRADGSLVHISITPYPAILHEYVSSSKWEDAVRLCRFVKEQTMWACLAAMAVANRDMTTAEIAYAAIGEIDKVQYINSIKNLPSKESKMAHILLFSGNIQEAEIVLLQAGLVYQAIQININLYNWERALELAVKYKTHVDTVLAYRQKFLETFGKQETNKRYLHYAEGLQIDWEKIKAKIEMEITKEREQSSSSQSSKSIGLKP
active: [2] -0.232
inactive: [1] 0.039 | [3] 0.072 | [4] 0.053 | [5] 0.008 | [6] -0.09 | [7] 0.095 | [8] 0.028 | [9] -0.084 | [10] -0.157 | [11] -0.016 | [12] 0.029 | [13] -0.091 | [14] 0.094 | [15] 0.01 | [16] -0.023 | [17] 0.029 | [18] -0.007 | [19] 0.056 | [20] 0.014

GDPD1 (UniProt Q8N9F7)
UniProt Q8N9F7, sequence (Q8N9F7 whole entry, looked up): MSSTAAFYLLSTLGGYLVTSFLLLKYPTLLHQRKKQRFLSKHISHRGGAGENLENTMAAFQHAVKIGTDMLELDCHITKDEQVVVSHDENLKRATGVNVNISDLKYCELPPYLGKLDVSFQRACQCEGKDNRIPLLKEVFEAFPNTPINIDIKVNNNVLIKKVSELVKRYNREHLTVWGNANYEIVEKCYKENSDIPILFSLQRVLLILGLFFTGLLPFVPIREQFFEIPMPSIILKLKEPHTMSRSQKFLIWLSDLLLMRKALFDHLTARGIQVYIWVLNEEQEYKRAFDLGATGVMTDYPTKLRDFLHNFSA
inactive: [1] 0.069 | [2] 0.049 | [3] -0.019 | [4] 0.017 | [5] -0.015 | [6] -0.188 | [7] 0.004 | [8] 0.083 | [9] -0.132 | [10] 0.092 | [12] 0.21 | [13] -0.058 | [14] 0.019 | [15] -0.017 | [16] -0.087 | [17] -0.07 | [18] 0.042 | [19] -0.051 | [20] -0.041
active: [11] 0.505

GGT7 (UniProt Q9UJ14)
UniProt Q9UJ14, sequence (Q9UJ14 whole entry, looked up): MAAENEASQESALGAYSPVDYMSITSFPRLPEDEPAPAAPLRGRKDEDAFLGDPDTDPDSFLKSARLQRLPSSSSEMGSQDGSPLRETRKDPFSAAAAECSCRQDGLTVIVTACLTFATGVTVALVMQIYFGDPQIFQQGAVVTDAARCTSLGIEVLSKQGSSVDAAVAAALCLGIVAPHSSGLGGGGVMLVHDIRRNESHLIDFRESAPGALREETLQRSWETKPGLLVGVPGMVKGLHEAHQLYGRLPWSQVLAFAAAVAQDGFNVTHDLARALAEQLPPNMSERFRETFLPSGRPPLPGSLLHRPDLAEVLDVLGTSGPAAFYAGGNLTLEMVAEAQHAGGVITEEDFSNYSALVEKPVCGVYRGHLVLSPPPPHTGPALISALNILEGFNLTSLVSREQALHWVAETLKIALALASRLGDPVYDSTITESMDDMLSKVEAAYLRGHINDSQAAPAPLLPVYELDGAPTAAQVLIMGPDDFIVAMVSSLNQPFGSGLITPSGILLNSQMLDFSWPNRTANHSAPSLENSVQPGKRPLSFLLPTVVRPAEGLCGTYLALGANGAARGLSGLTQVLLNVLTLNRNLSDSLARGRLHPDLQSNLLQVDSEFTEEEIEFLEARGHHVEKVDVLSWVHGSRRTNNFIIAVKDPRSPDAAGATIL
inactive: [1] 0.029 | [2] -0.063 | [3] -0.069 | [4] 0.079 | [5] -0.013 | [6] -0.124 | [7] 0.081 | [8] 0.005 | [9] 0.02 | [10] 0.023 | [11] 0.066 | [12] 0.051 | [13] -0.049 | [14] 0.053 | [15] -0.042 | [16] -0.027 | [17] -0.038 | [18] -0.091 | [19] 0 | [20] -0.011

GUSB (UniProt P08236)
inactive: [1] -0.104 | [2] 0.067 | [3] 0.354 | [4] -0.053 | [5] -0.151 | [6] -0.026 | [7] -0.001 | [8] -0.041 | [9] -0.028 | [10] 0.001 | [11] 0.03 | [12] -0.004 | [13] 0.021 | [14] -0.054 | [15] 0.045 | [16] -0.055 | [17] 0.048 | [18] -0.039 | [19] 0.128 | [20] 0.029

HDHD2 (UniProt Q9H0R4)
UniProt Q9H0R4, sequence (Q9H0R4 whole entry, looked up): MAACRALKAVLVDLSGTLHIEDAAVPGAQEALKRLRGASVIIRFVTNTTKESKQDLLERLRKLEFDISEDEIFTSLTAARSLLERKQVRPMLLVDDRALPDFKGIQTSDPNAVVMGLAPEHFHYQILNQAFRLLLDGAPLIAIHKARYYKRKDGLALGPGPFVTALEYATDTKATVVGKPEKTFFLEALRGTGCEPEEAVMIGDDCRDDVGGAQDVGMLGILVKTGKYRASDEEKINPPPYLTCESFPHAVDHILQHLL
inactive: [1] 0.011 | [2] 0.049 | [3] -0.007 | [4] 0.073 | [5] -0.012 | [6] -0.063 | [7] 0.053 | [8] 0.017 | [9] -0.058 | [10] -0.096 | [11] -0.004 | [12] -0.077 | [13] -0.028 | [14] -0.016 | [15] -0.017 | [16] 0 | [17] -0.049 | [18] -0.048 | [19] 0.016 | [20] -0.018

HNRNPF (UniProt P52597)
UniProt P52597, sequence (P52597 whole entry, looked up): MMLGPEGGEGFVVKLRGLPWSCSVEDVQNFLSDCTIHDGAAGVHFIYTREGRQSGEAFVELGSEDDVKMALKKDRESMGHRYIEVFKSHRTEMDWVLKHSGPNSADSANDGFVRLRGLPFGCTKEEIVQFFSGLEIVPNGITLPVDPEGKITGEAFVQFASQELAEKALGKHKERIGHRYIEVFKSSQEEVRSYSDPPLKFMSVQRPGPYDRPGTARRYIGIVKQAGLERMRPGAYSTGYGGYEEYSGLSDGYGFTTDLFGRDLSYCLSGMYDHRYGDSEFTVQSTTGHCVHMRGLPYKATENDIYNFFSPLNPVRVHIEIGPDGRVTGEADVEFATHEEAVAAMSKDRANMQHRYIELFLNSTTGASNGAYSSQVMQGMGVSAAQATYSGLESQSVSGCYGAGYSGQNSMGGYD
inactive: [1] -0.049 | [3] 0.128 | [4] 0.009 | [5] -0.066 | [6] -0.027 | [7] 0.051 | [8] 0.037 | [9] 0.052 | [10] -0.153 | [11] -0.042 | [12] -0.121 | [13] -0.088 | [14] 0.086 | [15] 0.004 | [16] -0.253 | [17] 0.098 | [18] 0.004 | [19] 0.119 | [20] -0.06
active: [2] -0.587

HIC2 (UniProt Q96JB3)
UniProt Q96JB3, sequence (Q96JB3 whole entry, looked up): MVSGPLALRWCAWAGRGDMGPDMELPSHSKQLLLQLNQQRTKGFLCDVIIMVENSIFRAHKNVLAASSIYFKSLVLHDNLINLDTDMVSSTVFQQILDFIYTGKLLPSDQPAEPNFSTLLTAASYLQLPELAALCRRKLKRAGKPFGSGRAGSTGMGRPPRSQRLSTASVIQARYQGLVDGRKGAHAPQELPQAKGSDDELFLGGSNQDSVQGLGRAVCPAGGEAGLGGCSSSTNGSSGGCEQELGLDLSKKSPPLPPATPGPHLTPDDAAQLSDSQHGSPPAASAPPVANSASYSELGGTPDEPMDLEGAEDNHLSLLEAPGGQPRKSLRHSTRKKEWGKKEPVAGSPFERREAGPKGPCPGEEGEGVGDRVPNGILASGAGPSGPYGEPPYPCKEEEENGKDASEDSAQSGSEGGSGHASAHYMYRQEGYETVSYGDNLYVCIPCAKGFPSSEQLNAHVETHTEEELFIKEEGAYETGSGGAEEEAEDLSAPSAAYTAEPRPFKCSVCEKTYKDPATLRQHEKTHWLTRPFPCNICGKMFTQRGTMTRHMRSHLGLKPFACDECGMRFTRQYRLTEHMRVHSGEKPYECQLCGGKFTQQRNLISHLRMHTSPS
inactive: [1] 0.028 | [2] -0.19 | [3] 0.032 | [4] -0.134 | [5] 0.126 | [6] 0.128 | [7] -0.035 | [8] -0.185 | [9] 0.164 | [10] -0.006 | [11] -0.152 | [12] -0.236 | [13] 0.033 | [14] -0.034 | [15] -0.011 | [16] -0.008 | [17] 0.142 | [18] -0.019 | [19] 0.045 | [20] 0.089

HMOX2 (UniProt P30519)
UniProt P30519, sequence (P30519 whole entry, looked up): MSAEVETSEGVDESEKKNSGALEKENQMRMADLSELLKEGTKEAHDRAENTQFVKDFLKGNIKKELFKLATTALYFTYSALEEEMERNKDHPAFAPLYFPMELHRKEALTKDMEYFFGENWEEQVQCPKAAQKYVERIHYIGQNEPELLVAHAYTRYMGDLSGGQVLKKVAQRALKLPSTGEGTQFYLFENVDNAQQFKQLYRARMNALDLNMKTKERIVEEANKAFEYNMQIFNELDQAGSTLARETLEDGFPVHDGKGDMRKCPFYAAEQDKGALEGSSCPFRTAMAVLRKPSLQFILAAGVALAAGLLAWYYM
active: [2] -0.251
inactive: [1] -0.015 | [3] 0.074 | [4] 0.009 | [5] -0.054 | [6] -0.069 | [7] 0.008 | [8] 0.012 | [9] 0.011 | [10] 0.054 | [11] -0.071 | [12] -0.04 | [13] -0.06 | [14] 0.004 | [15] 0.03 | [16] -0.049 | [17] 0.036 | [18] 0.15 | [19] 0.081 | [20] -0.038
